Results published in PubChem BioAssay (NCI).
Where “and” joins values, the source holds several entries; their conditions need not be identical. Identical values can stand only once. About 83,000 compounds went through this panel and 20% of them were active in at least one assay; those are over-represented in the sample as a whole.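 Negative percent growth values reflect cell death: -40 means 40% of the cells present at the start died, and -100 means all died.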 Calls of active or inactive are those of the source. How the source made its calls: active means growth percent below 10; inactive means the rest.

What was measured:
Experiment in all cases: NCI-60 one-dose screen, 48 h (100 = growth as untreated, 0 = no growth, -100 = all killed)
Details in all cases: 10 µM unless noted
[1] = system: RPMI-8226 leukemia
[2] = system: OVCAR-8 ovarian
[3] = system: OVCAR-5 ovarian
[4] = system: OVCAR-4 ovarian
[5] = system: SK-OV-3 ovarian
[6] = system: IGROV1 ovarian
[7] = system: OVCAR-3 ovarian
[8] = system: HS 578T breast
[9] = system: NCI/ADR-RES ovarian
[10] = system: T-47D breast
[11] = system: BT-549 breast
[12] = system: MDA-MB-435 melanoma
[13] = system: SW-620 colon
[14] = system: MCF7 breast
[15] = system: HCT-116 colon
[16] = system: HCC-2998 colon
[17] = system: KM12 colon
[18] = system: SR leukemia

CC(C(=O)O)n1cc(C#N)c(=O)[nH]c1=O (stereo unspecified)
growth [1]: 106% (inactive) and 104% (inactive)
growth [2]: 103% (inactive) and 113% (inactive)
growth [3]: 94.8% (inactive) and 105% (inactive)
growth [4]: 108% (inactive) and 110% (inactive)
growth [5]: 102% (inactive) and 98.6% (inactive)
growth [6]: 101% (inactive) and 109% (inactive)
growth [7]: 116% (inactive) and 101% (inactive)
growth [8]: 114% (inactive) and 113% (inactive)
growth [9]: 106% (inactive)
growth [10]: 108% (inactive) and 101% (inactive)
growth [11]: 99.4% (inactive)
growth [12]: 94.8% (inactive) and 106% (inactive)
growth [13]: 101% (inactive) and 106% (inactive)
growth [14]: 101% (inactive) and 93% (inactive)
growth [15]: 105% (inactive)
growth [16]: 101% (inactive) and 104% (inactive)
growth [17]: 101% (inactive) and 107% (inactive)

COc1cc(C(=O)c2ccc3c(c2)OCO3)cc(OC)c1OC
growth [1]: 29.6% (inactive) and 34% (inactive)
growth [2]: 33.9% (inactive) and 36.5% (inactive)
growth [3]: 62.3% (inactive) and 63.4% (inactive)
growth [4]: 80.8% (inactive) and 53.9% (inactive)
growth [5]: 24.2% (inactive) and 27.7% (inactive)
growth [6]: 11.1% (inactive) and 30.7% (inactive)
growth [7]: -38.3% (active) and -26.6% (active)
growth [8]: 19.2% (inactive) and -19.2% (active)
growth [9]: 10.9% (inactive) and 25% (inactive)
growth [10]: 34.4% (inactive) and 32.8% (inactive)
growth [11]: 45.5% (inactive) and 30.3% (inactive)
growth [12]: -19.5% (active) and -21.3% (active)
growth [13]: 16.1% (inactive) and 9.92% (active)
growth [15]: 27.2% (inactive) and 24.5% (inactive)
growth [16]: 60.1% (inactive) and 54.8% (inactive)
growth [17]: 24.7% (inactive) and 27.3% (inactive)

CC(C)N=c1cc2n(-c3ccc(Cl)cc3)c3ccccc3nc-2cc1Nc1ccc(Cl)cc1
growth [18]: -35.4% (active) and 9.31% (active)
growth [1]: 2.57% (active) and -21.9% (active) and -42.6% (active)
growth [4]: 5.39% (active) and 11.1% (inactive) and 7.85% (active)
growth [5]: 37.6% (inactive) and 52.9% (inactive) and 42.6% (inactive)
growth [6]: 30.2% (inactive) and -9.37% (active)
growth [7]: -37.5% (active) and -71.1% (active) and -66.3% (active)
growth [8]: -13.2% (active) and 13.1% (inactive)
growth [9]: 23.2% (inactive) and -2.63% (active) and 39.2% (inactive)
growth [11]: 41.2% (inactive) and 11.6% (inactive) and -4.5% (active)
growth [12]: -25.6% (active) and -22.8% (active) and -46.2% (active)
growth [13]: 13.4% (inactive) and 9.23% (active) and 6.7% (active)
growth [14]: 11.9% (inactive) and 18.4% (inactive) and 10.5% (inactive)
growth [15]: -54.6% (active) and -63.1% (active) and -82.7% (active)
growth [16]: 16.8% (inactive) and -34.4% (active) and -17.4% (active)

COc1ccc2ccccc2c1/C=N/N1CCCCC1
growth [18]: 108% (inactive)
growth [1]: 91.3% (inactive)
growth [4]: 99.5% (inactive)
growth [5]: 111% (inactive)
growth [6]: 116% (inactive)
growth [7]: 103% (inactive)
growth [8]: 98.5% (inactive)
growth [11]: 102% (inactive)
growth [12]: 99.1% (inactive)
growth [13]: 103% (inactive)
growth [15]: 102% (inactive)
growth [16]: 109% (inactive)
growth [17]: 108% (inactive)

CCN(CC)CCCC(C)Nc1ccnc2cc(Oc3ccccc3)ccc12 (stereo unspecified)
growth [1]: 68.6% (inactive)
growth [2]: 63.1% (inactive) and 77.7% (inactive)
growth [3]: 82.7% (inactive) and 90.8% (inactive)
growth [4]: 75.2% (inactive) and 92.9% (inactive)
growth [5]: 91.2% (inactive) and 97.2% (inactive)
growth [6]: -53.5% (active) and 63.2% (inactive)
growth [7]: 83.4% (inactive) and 85.8% (inactive)
growth [8]: 69% (inactive)
growth [9]: 102% (inactive) and 96.9% (inactive)
growth [10]: 28.8% (inactive) and 83.9% (inactive)
growth [11]: 62.9% (inactive) and 86% (inactive)
growth [12]: 2.5% (active) and 24.4% (inactive)
growth [13]: 55.8% (inactive) and 79.4% (inactive)
growth [14]: 55.3% (inactive) and 82.7% (inactive)
growth [15]: 32% (inactive) and 54.9% (inactive)
growth [16]: 90.9% (inactive) and 77.7% (inactive)
growth [17]: 78.5% (inactive) and 87.2% (inactive)

CN1CCN(C2CCN(C(=O)Nc3cc(Oc4ccc(NC(=O)C5(C(=O)Nc6ccc(F)cc6)CC5)c(F)c4)ccn3)CC2)CC1
growth [18]: -22.9% (active) and 58.4% (inactive)
growth [1]: -38.9% (active) and 105% (inactive)
growth [3]: -10.9% (active) and 94.3% (inactive)
growth [4]: -5.41% (active) and 83.2% (inactive)
growth [5]: -51.1% (active) and 74.6% (inactive)
growth [7]: 2.87% (active) and 108% (inactive)
growth [8]: 56.7% (inactive)
growth [9]: 13.3% (inactive) and 99.5% (inactive)
growth [11]: -68.7% (active) and 98.5% (inactive)
growth [12]: -93% (active) and 85.8% (inactive)
growth [13]: -14.2% (active) and 122% (inactive)
growth [15]: -58.6% (active) and 69.1% (inactive)
growth [16]: -66.8% (active) and 136% (inactive)
growth [17]: -46% (active) and 30.4% (inactive)
